Test results as given in PubChem BioAssay (NCI).
About 79,000 compounds went through this panel and 15% of them were active in at least one assay; those are over-represented in the sample as a whole. Cut-off read from the data, not from the text of the source: active = growth inhibition above about 70%; inactive = the rest. Where a SMILES comes first, the peptide text is derived from it. The star is where a group is joined. For = O=C*

Experiments:
[1] = NCI Yeast Anticancer Drug Screen. Data for the rad50 strain (AID 155);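 note: 0% = growth of vehicle-only cultures of the same strain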; conditions: S. cerevisiae rad50 strain growth inhibition; at 50.0 µM; stronger effect = higher value
Summary of the method: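 A DNA repair-deficient yeast mutant serves as the test organism; compound-induced growth inhibition is calculated against vehicle-treated cells.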

[2] = NCI Yeast Anticancer Drug Screen. Data for the mec2-1 strain (AID 157); conditions: S. cerevisiae mec2-1 strain, at 50.0 µM, stronger effect = higher value
Summary of the method: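 Vehicle-treated cultures served as reference for growth inhibition of compound-exposed mec2-1 yeast.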

[3] = NCI Yeast Anticancer Drug Screen. Data for the sgs1 mgt1 strain (AID 161);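 note: 0% = growth of cultures given vehicle only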; conditions: S. cerevisiae sgs1 mgt1 strain, at 50.0 µM, stronger effect = higher value
Summary of the method: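 Genetically altered yeast, compound exposure, growth inhibition relative to vehicle.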

[4] = NCI Yeast Anticancer Drug Screen. Data for the cln2 rad14 strain (AID 165);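 note: 0% = growth equal to vehicle treated cultures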; conditions: S. cerevisiae cln2 rad14 strain, at 50.0 µM, stronger effect = higher value
Summary of the method: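 Each compound was tested on cln2 rad14 yeast. Inhibition of growth was calculated against vehicle-exposed controls.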

[5] = NCI Yeast Anticancer Drug Screen. Data for the bub3 strain (AID 167); conditions: S. cerevisiae bub3 mutant strain, at 50.0 µM, stronger effect = higher value
Summary of the method: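 Inhibition values come from growth of compound-treated mutant yeast normalised to vehicle-treated controls.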

[6] = NCI Yeast Anticancer Drug Screen. Data for the mlh1 rad18 strain (AID 175); conditions: S. cerevisiae mlh1 rad18 strain growth inhibition; at 50.0 µM; stronger effect = higher value
Summary of the method: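 Vehicle-treated cultures served as the reference for growth inhibition in a yeast strain carrying DNA damage repair alterations exposed to each compound.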

Measured: growth inhibition

COC(=O)N/N=C/c1cccnc1
inactive: [1] 2.05% | [2] -6.6% | [3] -3.05% | [4] -72.2% | [5] 9.8% | [6] -26.8%

Cc1ccc(Cc2ccccc2C(=O)O)cc1
inactive: [1] -5.95% | [2] 1.55% | [3] -2.3% | [4] -42.9% | [5] -2.45% | [6] -6.05%

Cn1c(=O)cnc2c3ccccc3ccc21
inactive: [1] 22.8% | [2] 5.15% | [3] 23.6% | [4] 15.8% | [5] 18.4% | [6] 19.6%

[O-]c1c[n+](-c2ccc3c(c2)OCO3)no1
inactive: [1] 3.2% | [2] -3.25% | [3] -0.25% | [4] -16.4% | [5] 7.3% | [6] 13.7%

N=C(CC(=O)Nc1ccccn1)c1ccccc1
inactive: [1] 1.25% | [2] -28.7% | [3] -23.3% | [4] -32% | [5] -20.9% | [6] -16.6%

NC(=S)NNC(=O)c1cccs1
inactive: [1] -9.9% | [2] -10.2% | [3] 22.6% | [4] 3.35% | [5] 7.05% | [6] 9.75%

CSCCC(NC(=O)C(Cc1ccccc1)NC=O)C(=O)O (stereo not drawn) (For-Phe-Met-OH; configuration not given here)
inactive: [1] -12.1% | [2] -26.9% | [3] -10.5% | [4] 5.7% | [5] 19.4% | [6] -11.5%

O=S(=O)(Nc1ccn(-c2ccccc2)n1)c1ccc(NCc2c3ccccc3nc3cc(Cl)ccc23)cc1
inactive: [1] 17.1% | [2] 21.2% | [3] 15.8% | [4] -24.2% | [5] -13.6% | [6] 23.6%

COc1cc(C2c3cc4c(cc3[C@@H](OC3OC5CO[C@@H](C)OC5C(O)C3O)[C@H]3COC(=O)C23)OCO4)cc(OC)c1OC (stereo partly specified)
inactive: [1] 2.4% | [2] -36.1% | [3] -21.9% | [4] 12.4% | [5] -16.7% | [6] -83.5%

Nc1nc(Cl)c2nc(Cl)n(C3OC(CO)C(O)C3O)c2n1 (stereo unspecified)
inactive: [1] -7.1% | [2] 1.75% | [3] -8.7% | [4] -16% | [5] 4.5% | [6] -4.25%

COC(=O)C(=O)c1c(C(=O)OC)nc2nnc(N)n2c1-c1ccc(Cl)c(Cl)c1
inactive: [1] 1.7% | [2] -2.8% | [3] -4.9% | [4] -29.9% | [5] 16.1% | [6] -7.55%

Oc1c(O)c(O)c(O)c(O)c1O
inactive: [1] -5.3% | [2] 4.15% | [3] 7.45% | [4] -13.9% | [5] -0.45% | [6] -3%

Cc1ccc(-n2cc(-c3ccc(Cl)cc3)c3c2N=CN2NC(c4ccco4)=NC32)cc1 (stereo unspecified)
inactive: [1] 5.1% | [2] 14.8% | [3] -13.6% | [4] -12.4% | [5] 11% | [6] -15.3%

Cc1cccc(/C=N\N=C\c2cccc(C)n2)n1
inactive: [1] 3.9% | [2] -10.2% | [3] -3.25% | [4] -3% | [5] -1.45% | [6] 23.3%

CC(=O)N=C1N(/C=C2\C(=O)Oc3ccccc3C2=O)C(=O)/C(=C/c2ccc(OC(C)=O)cc2)N1C
inactive: [1] -9.55% | [2] -17% | [3] -14.9% | [4] 12.9% | [5] 1.05% | [6] 0.75%

COc1ccc(CSC(=S)Nc2ccc(N=Nc3ccccc3)cc2)cc1
inactive: [1] 33.7% | [2] 11.6% | [3] 24.6% | [4] 25.4% | [5] -7.3% | [6] 1.55%

NNc1nnc(NN)c2ccccc12
inactive: [1] 1.75% | [2] -2.05% | [3] 0.8% | [4] 3.65% | [5] 4.45% | [6] 4.7%

CC1=C(C(=O)CC(=O)C(=O)Nc2cccc(C)c2C)Sc2ccccc2N1
inactive: [1] -24.6% | [2] -43.1% | [3] -12.8% | [4] -1.9% | [5] -13.8% | [6] -12.5%

CCOC(=O)c1ccc(NC(=O)CCCCCCCCC(=O)Nc2ccc(C(=O)OCC)cc2)cc1
inactive: [1] 7.5% | [2] -5.6% | [3] -0.85% | [4] -8.45% | [5] -2.1% | [6] -6.95%

CN(C)c1ccc(NC2COc3ccccc3C2=O)cc1 (stereo unspecified)
inactive: [1] -13.1% | [2] 3.9% | [3] 17.4% | [4] -17.2% | [5] 67% | [6] -6.6%

C/C=C1/CC(C)C(C)(O)C(=O)OCC2C(O)CN3CCC(OC1=O)C23 (stereo unspecified)
inactive: [1] 12.4% | [2] -2.3% | [3] -15.5% | [4] -10.3% | [5] -3.85% | [6] -43.6%

O=C(O)c1ccccc1C(=O)c1ccccn1
inactive: [1] -4% | [2] -31.8% | [3] -5.9% | [4] 10.6% | [5] -17.2% | [6] -15.2%

O=[N+]([O-])c1ccc(-c2csc(NCC3CCCO3)n2)cc1 (stereo unspecified)
inactive: [1] 24.3% | [2] -10.6% | [3] 49.9% | [4] 21.1% | [5] 21.6% | [6] 17.9%

O=C(O)C1(N(CCO)CCO)CCCC1
inactive: [1] -15.6% | [2] -11.7% | [3] 3.4% | [4] -35.3% | [5] -11.2% | [6] -1.65%

Nc1nc(N)c2c(n1)NCN(OCOc1ccc(Cl)cc1)C2
inactive: [1] -5.05% | [2] -6% | [3] -4.7% | [4] -21.8% | [5] 7.75% | [6] 1.55%

CC(=O)/C(C=Nc1c(C)n(C)n(-c2ccccc2)c1=O)=C(/C)O
inactive: [1] 24.6% | [2] 29% | [3] 28.1% | [4] 9.65% | [5] 24.9% | [6] 28.5%

Cc1ccc(N=Nc2ccc(C)cc2NC(=O)c2ccc(Cl)cc2)cc1
inactive: [1] -3.15% | [2] 10.2% | [3] 17.1% | [4] -7.8% | [5] 32.3% | [6] 8.85%

CCCCS(=O)(=O)Cc1ccccc1
inactive: [1] 1.75% | [2] -0.55% | [3] -1.25% | [4] -14.1% | [5] 0.3% | [6] -17.4%

CCN(CC)C1=C(C)S(=O)(=O)C1c1ccc(C)cc1 (stereo unspecified)
inactive: [1] -9.1% | [2] -12.6% | [3] -8.85% | [4] 5.6% | [5] -13.4% | [6] -2.15%

O=C(Cc1ccccc1)NN1C(=O)/C(=C\c2cccc([N+](=O)[O-])c2)SC1=Nc1ccccc1
inactive: [1] -2.7% | [2] -15.2% | [3] 9.95% | [4] 17.1% | [5] -14.8% | [6] 0.85%

COc1ccc(C(=O)OCc2ccccc2CN2CCCCC2)cc1
inactive: [1] -4.75% | [2] -7.25% | [3] 11.4% | [4] -16.3% | [5] -14.2% | [6] -5.6%

COc1ccccc1NC(=O)CC(=O)n1nc(C)c(N=Nc2ccccc2C(=O)O)c1C
inactive: [1] -12.6% | [2] -25.3% | [3] -17.6% | [4] -14.9% | [5] -15.8% | [6] -9.5%

O=c1c2ccccc2n2c(-c3ccc(O)cc3)nnc2n1-c1ccccc1
inactive: [1] -30.3% | [2] -17.1% | [3] 4.4% | [4] 7.75% | [5] 1.5% | [6] -14.8%

COc1ccc2c(=O)c(-c3ccc(OC)c(OC)c3)c(C)oc2c1
inactive: [1] -0.7% | [2] -1.5% | [3] 13.1% | [4] 7.5% | [5] -31.4% | [6] -4.85%

CCOC(=O)c1ccc(CCCN)cc1
inactive: [1] -17.8% | [2] -13.2% | [3] 12.9% | [4] -28.2% | [5] -10% | [6] 0.65%

Nc1ccc(-c2ccc(Nc3cc(S(=O)(=O)O)c(N)c4c3C(=O)c3ccccc3C4=O)cc2)c(S(=O)(=O)O)c1
inactive: [1] -23.9% | [2] 14.8% | [3] -32.5% | [4] 8.45% | [5] -38.1% | [6] -9.05%
